Values joined by “and” are separate entries in the source; they are usually repeats but may differ in a detail not shown here. Equal entries are not always repeated. Among all 5,500 compounds or so, about 2,000 (36%) were called active. Inconclusive results (about 18%) are left out. Cut-off read from the data, not from the text of the source: active = normalized growth mostly below about 0.91 (no sharp cut-off); inconclusive = no clear call, values can overlap the other calls; inactive = mostly above about 0.92. Some of the results follow.
Test: chemical genetic growth profiling, strain panel (AID 1159580);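 note: tested at 20 µM; growth read once vehicle control cultures reached saturation at 30 °C; 1 = growth at the plate median or of vehicle wells; lower values mean less growth of the strain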
Settings: S. cerevisiae deletion strains, growth OD

Measured: normalized growth

CN/C(=C\[N+](=O)[O-])NCCSCc1ccc(CN(C)C)o1
inactive: locus YAL021C, strain ccr4, active compounds read low 0.979 | locus YAL026C, strain drs2, active compounds read low 0.99 | locus YAL030W, strain snc1, active compounds read low 1 | locus YAL040C, strain CLN3, active compounds read low 1 | locus YBL061C, strain skt5, active compounds read low 0.974 | locus YBR009C, strain hhf1, active compounds read low 0.998 | locus YBR021W, strain FUR4, active compounds read low 1.04 | locus YBR023C, strain chs3, active compounds read low 0.989 | locus YBR171W, strain sec66, active compounds read low 0.989 | locus YBR229C, strain ROT2, active compounds read low 1.02 | locus YBR231C, strain swc5, active compounds read low 0.977 | locus YBR279W, strain paf1, active compounds read low 0.991 | locus YCL011C, strain gbp2, active compounds read low 0.984 | locus YCL016C, strain dcc1, active compounds read low 0.986 | locus YCL029C, strain bik1, active compounds read low 1 | locus YCL061C, strain MRC1 (second series), active compounds read low 1.01 | locus YCL069W, strain vba3, active compounds read low 0.973 | locus YCR088W, strain abp1, active compounds read low 0.976 | locus YDL005C, strain med2, active compounds read low 0.977 | locus YDL035C, strain GPR1, active compounds read low 1.04 | locus YDL040C, strain nat1, active compounds read low 0.99 | locus YDL074C, strain BRE1, active compounds read low 1.07 | locus YDL101C, strain DUN1, active compounds read low 1.03 | locus YDL134C, strain PPH21, active compounds read low 1.03 | locus YDL185W, strain tfp1, active compounds read low 0.987 | locus YDL192W, strain arf1, active compounds read low 0.989 | locus YDR001C, strain nth1, active compounds read low 0.982 | locus YDR069C, strain doa4, active compounds read low 0.97 | locus YDR101C, strain arx1, active compounds read low 1.01 | locus YDR137W, strain rgp1, active compounds read low 0.975 | locus YDR150W, strain NUM1, active compounds read low 1.02 | locus YDR159W, strain sac3, active compounds read low 0.94 | locus YDR162C, strain NBP2, active compounds read low 1.02 | locus YDR195W, strain ref2 0.943 | locus YDR297W, strain sur2, active compounds read low 0.972 | locus YDR318W, strain mcm21, active compounds read low 0.991 | locus YDR334W, strain swr1, active compounds read low 0.977 | locus YDR335W, strain msn5, active compounds read low 0.998 | locus YDR363W, strain ESC2, active compounds read low 1 | locus YDR388W, active compounds read low 0.995 | locus YDR392W, strain spt3, active compounds read low 0.993 | locus YDR502C, strain sam2, active compounds read low 0.997 | locus YEL003W, strain gim4, active compounds read low 0.992 | locus YEL037C, strain rad23, active compounds read low 0.986 | locus YEL061C, strain CIN8 (second series), active compounds read low 0.977 | locus YEL061C, strain CIN8, active compounds read low 1.01 | locus YER002W, strain NOP16, active compounds read low 0.988 | locus YER015W, strain faa2, active compounds read low 0.995 | locus YER016W, strain bim1, active compounds read low 0.973 | locus YER110C, active compounds read low 1 | locus YER111C, strain swi4, active compounds read low 0.992 | locus YER155C, strain BEM2 (second series), active compounds read low 0.973 | locus YER155C, strain BEM2, active compounds read low 1.01 | locus YER167W, strain BCK2, active compounds read low 1.02 | locus YFR010W, strain ubp6, active compounds read low 0.99 | locus YGL078C, strain dbp3, active compounds read low 0.986 | locus YGL086W, strain mad1, active compounds read low 0.999 | locus YGL167C, strain pmr1, active compounds read low 0.987 | locus YGL173C, strain kem1, active compounds read low 0.989 | locus YGL227W, strain vid30, active compounds read low 0.978 | locus YGL240W, strain doc1, active compounds read low 0.996 | locus YGL248W, strain PDE1, active compounds read low 1.04 | locus YGL253W, strain hxk2, active compounds read low 0.993 | locus YGR078C, strain PAC10, active compounds read low 0.997 | locus YGR135W, strain pre9, active compounds read low 0.98 | locus YGR252W, strain gcn5, active compounds read low 0.984 | locus YHR013C, strain ard1, active compounds read low 0.952 | locus YHR027C, strain rpn1, active compounds read low 1.01 | locus YHR030C, strain SLT2, active compounds read low 1.02 and 0.986 | locus YHR079C, strain IRE1 (second series), active compounds read low 0.982 | locus YHR079C, strain IRE1, active compounds read low 0.999 | locus YHR094C, strain hxt1, active compounds read low 0.983 | locus YHR129C, strain ARP1, active compounds read low 1.02 | locus YHR142W, strain chs7, active compounds read low 0.99 | locus YHR200W, strain rpn10, active compounds read low 0.984 | locus YIL066C, strain RNR3, active compounds read low 1.04 | locus YIL073C, strain SPO22, active compounds read low 0.98 | locus YIL125W, strain kgd1, active compounds read low 0.984 | locus YIR030C, strain dcg1, active compounds read low 0.988 | locus YJL092W, strain hpr5, active compounds read low 0.979 | locus YJL095W, strain BCK1 (second series), active compounds read low 0.995 | locus YJL095W, strain BCK1, active compounds read low 1.05 and 0.995 | locus YJL115W, strain asf1, active compounds read low 0.986 | locus YJL129C, strain trk1, active compounds read low 0.957 | locus YJL134W, strain LCB3, active compounds read low 1.01 | locus YJL154C, strain vps35, active compounds read low 0.973 | locus YJL164C, strain tpk1, active compounds read low 0.996 | locus YJL166W, strain qcr8, active compounds read low 0.985 | locus YJL168C, strain set2, active compounds read low 0.988 | locus YJL187C, strain SWE1 (second series), active compounds read low 1.04 | locus YJL187C, strain SWE1, active compounds read low 0.977 | locus YJR043C, strain POL32, active compounds read low 1.05 | locus YJR066W, strain TOR1, active compounds read low 0.944 | locus YJR075W, strain HOC1, active compounds read low 0.996

Reference: PubChem BioAssay AID1159580 (chemical genetic matrix, 2015)
